This is an account of results in the supplement of paper PMC6555819.

Experiment in all cases: PBM binding z-score (relative to random genomic background probes); higher = stronger binding; sequences stand for … in GC…GCGATTGACAGCGTAGAATGAAGG
The test system of assay [1] is FXR:RXRa (NR concentration 270 nM, RXRa partner concentration 90 nM). The gist of the method: (§1)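 Scanned fluorescence from custom Agilent 4×180K protein-binding microarrays was regression-normalized. Binding z-scores use random background probes as reference. Ligand-free nuclear receptor dimers were incubated on the arrays for 1 h and detected with antibodies against each partner (one per run).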

Assay [2] deals with LXRa:RXRa (NR concentration 270 nM, RXRa partner concentration 90 nM). The gist of the method: as §1
Assay [3] concerns LXRa homodimer (NR concentration 270 nM). The gist of the method:
as §1

The test system of assay [4] is LXRb:RXRa (NR concentration 270 nM, RXRa partner concentration 90 nM). The gist of the method:
as §1

Assay [5] concerns LXRb homodimer (NR concentration 270 nM). The gist of the method: as §1
Assay [6] relates to PPARa:RXRa (NR concentration 270 nM, RXRa partner concentration 90 nM). The gist of the method: as §1
Assay [7] deals with PPARg:RXRa (NR concentration 180 nM, RXRa partner concentration 90 nM). In short, it runs like this: as §1
For assay [8], the system named is PPARg:RXRa 270nM:90nM, anti-RXR (NR concentration 270 nM, RXRa partner concentration 90 nM). The gist of the method: as §1
In assay [9] the test system is PPARg:RXRa 30nM:10nM, anti-RXR (NR concentration 30 nM, RXRa partner concentration 10 nM). In short, it runs like this:
as §1

For assay [10], the system named is PPARg:RXRa 90nM:30nM, anti-RXR (NR concentration 90 nM, RXRa partner concentration 30 nM). In short, it runs like this: as §1
Assay [11] deals with PPARg:RXRa DBDmut IVT, anti-RXR (DBD mutation: RXRa K156A/R161A, NR concentration 270 nM, RXRa partner concentration 90 nM). In short, it runs like this: as §1
The test system of assay [12] is PPARg:RXRa IVT, anti-PPARg (NR concentration 270 nM, RXRa partner concentration 90 nM). In short, it runs like this:
as §1

Assay [13] deals with PPARg DBDmut:RXRa IVT, anti-PPARg (DBD mutation: PPARg1 K132A/R137A, NR concentration 270 nM, RXRa partner concentration 90 nM). The gist of the method: as §1
For assay [14], the system named is PPARg DBDmut IVT, anti-PPARg (DBD mutation: PPARg1 K132A/R137A, NR concentration 270 nM). In short, it runs like this: as §1
Assay [15] has as its system PPARg homodimer (NR concentration 180 nM). The gist of the method:
as §1

In assay [16] the test system is PXR:RXRa (NR concentration 270 nM, RXRa partner concentration 90 nM). In short, it runs like this:
as §1

For assay [17], the system named is PXR homodimer (NR concentration 270 nM). In short, it runs like this: as §1
The subject of assay [18] is RARa:RXR (NR concentration 270 nM, RXRa partner concentration 90 nM). The gist of the method:
as §1

The subject of assay [19] is RARa homodimer (NR concentration 270 nM). In short, it runs like this: as §1
The subject of assay [20] is RARb:RXRa (NR concentration 270 nM, RXRa partner concentration 90 nM). In short, it runs like this:
as §1

In the case of CCTAGCAGGCCAGGGTCACTAAAGCATTTCGCTT, the PBM binding z-score is 1.78 in assay [1]; 1.59 in assay [2]; -0.472 in assay [3]; 1.78 in assay [4]; -1.37 in assay [5]; 3.06 in assay [6]. Also, the PBM binding z-score in assay [7] is 0.442; in [8] it was 1.2; in assay [9], -0.365; in assay [10] it was 0.422; in assay [11] it was 0.051; in [12] it was 0.519. Besides, the PBM binding z-score is -1.03 in [13]; -1.22 in assay [14]; 0.403 in [15]; 2.21 in assay [16]; -0.725 in [17]; 2.96 in [18]. Further, the PBM binding z-score was -0.568 in [19] and 2.35 in [20].

Regarding GTACCAAGGTTAATAGGTCGTTGATGAGTAGGCG, the PBM binding z-score was 2.13 in assay [1]; 1.67 in assay [2]; 0.289 in assay [3]; 1.34 in [4]; -0.213 in [5]; 3.18 in assay [6]. In addition, the PBM binding z-score in [7] is 3; in assay [8] it was 3.43; in assay [9], 1.01; in assay [10] it was 2.5; in assay [11] it was 1.85; in [12], 3.6. Further, the PBM binding z-score in assay [13] is 0.0971; in assay [14], -0.158; in assay [15], 2.1; in [16] it was 1.69; in [17], 0.273; in assay [18], 2.82. Besides, the PBM binding z-score was found to be 0.938 in assay [19] and 2.5 in [20].

In the case of ATCGAAAGGTCGAATGTGAGTATACCCACCCGAA, the PBM binding z-score in [1] was 4.89; in [2], 4.01; in [3], 0.69; in [4] it was 3.19; in [5], 1.37; in [6], 4.5. Further, the PBM binding z-score in assay [7] amounted to 2.9; in assay [8], 3.02; in [9] it was 1.25; in assay [10], 1.97; in assay [11], 0.065; in assay [12] it was 1.47. Also, the PBM binding z-score in assay [13] turned out to be 1.15; in assay [14], 0.649; in assay [15], 1.56; in assay [16], 2.5; in assay [17], 0.558; in assay [18], 2.9. In addition, the PBM binding z-score in assay [19] came to 0.346; in [20], 3.72.

Take TAGCCTAGGTCATTGGGCCTGTATAGTACGCATC: the PBM binding z-score in [1] is 4.24; in assay [2], 3.47; in assay [3], 0.96; in assay [4], 2.39; in [5] it was -0.0318; in assay [6] it was 3.52. The PBM binding z-score worked out at 2.18 in [7]; 2.86 in assay [8]; 0.506 in [9]; 1.59 in assay [10]; 2.39 in assay [11]; 3.03 in assay [12]. The PBM binding z-score in assay [13] is -0.124; in [14], -0.181; in [15], 1.46; in assay [16] it was 1.65; in [17], -0.0817; in assay [18] it was 2.37. Further, the PBM binding z-score was -0.457 in assay [19] and 3.55 in assay [20].

For the sequence GCTGCTATGTCAGGTTGGTCAGCTAACGGGTACG, the PBM binding z-score was -0.0269 in assay [1]; -0.171 in assay [2]; -0.277 in [3]; -0.513 in assay [4]; -0.58 in [5]; -0.327 in assay [6]. The PBM binding z-score is -0.164 in [7]; -0.401 in [8]; -0.739 in [9]; -0.312 in assay [10]; 0.218 in assay [11]; -0.36 in assay [12]. The PBM binding z-score in assay [13] is -0.641; in assay [14], -1.12; in [15] it was -0.452; in [16] it was -0.319; in assay [17], -0.426; in assay [18], -0.149. Moreover, the PBM binding z-score was -0.632 in assay [19] and 0.458 in assay [20].

Consider TTACCAATGTGAGCTGAGGTCGTTGATCCAACTC, for which the PBM binding z-score in assay [1] was 0.612; in [2], 0.222; in [3], -0.15; in [4], 0.408; in [5] it was -0.727; in [6], 0.851. For the same sequence, the PBM binding z-score in assay [7] is -0.119; in [8], 0.638; in [9], 0.496; in assay [10], 0.42; in assay [11] it was -0.252; in assay [12], -0.0612. Besides, the PBM binding z-score in assay [13] is 0.679; in [14], -0.281; in assay [15] it was -0.49; in [16], 2.46; in assay [17] it was 0.562; in assay [18], 1.53. The PBM binding z-score in assay [19] is -0.185; in [20] it was 0.439.

As to ATCTCTAGGTAACCAAGTTCAGCGAATGCCGAAC, the PBM binding z-score is 0.438 in assay [1]; 0.886 in assay [2]; 0.803 in assay [3]; 0.7 in [4]; 0.602 in [5]; 1.4 in assay [6]. Besides, the PBM binding z-score worked out at 0.655 in assay [7]; 1.07 in [8]; 0.316 in [9]; 0.524 in [10]; 3.55 in assay [11]; 2.95 in assay [12]. The PBM binding z-score was 1.37 in assay [13]; 0.686 in assay [14]; 0.704 in assay [15]; 2.02 in assay [16]; 1.3 in [17]; 1.04 in [18]. In addition, the PBM binding z-score in [19] worked out at 0.165; in [20] it was 1.34.
